# A selection: hits, their analogues and other compounds. The true share with any hit is near 0.58%.
# PINK1 expr mod = modulators of PINK1 expression | PINK1 immunofluorescence, high-content cytometry, 24 h | Potency, µM (highest dose often 76.6 µM), usual class: activators | 410,000 compounds, 0.2% hits; active = well fitted activation curve with a large enough effect; inconclusive = small, poorly fitted or top-dose-only effect; cell line not stated here; note: nearly all actives have a fitted effect of over 65% in size
#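 PINK1 protein level read as immunofluorescence by microplate cytometer in a fixed, stained stable cell line after 24 h exposure to five compound concentrations, with CCCP as control.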
# Epigenetic reg = regulators of epigenetic silencing causing reporter derepression in mouse cells | 280,000 compounds, 0.2% hits | murine LDR cells, GFP reporter derepression, 30 h | Potency, µM (titrated, usually from 53.9 µM), most hits filed as activators; note: nearly all actives have a fitted effect of over 60% in size
#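 GFP-positive cell count by laser-scanning cytometry (objects 20–120 um) after 30 h, 37 C compound exposure of murine LDR cells; reporter is CMV-GFP integrated at a silenced locus, inducible by HDAC or DNMT inhibitors.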
# PKM2 act = PKM2 (human) enzyme activation; 260,000 compounds, 0.34% hits; purified PKM2, Kinase-Glo ATP luminescence, activation; response scale: 0% is enzyme alone, no compound; Potency, µM (top dose mostly 57.5 µM), actives largely listed as activators; P14618; AID 1631; note: nearly all actives have a fitted effect of over 55% in size
#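 Purified hPK-M2 (>95% pure) converted ADP (0.1 mM final) to ATP with 0.5 mM PEP in 50 mM imidazole pH7.2, KCl, MgCl2, Tween 20, BSA; 1 h at room temperature. ATP detected by Kinase-Glo luminescence.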
# IL2 activator = activators of IL-2; IL-2 activation reporter assay, cell-based qHTS; stimulated with anti-CD3/CD4/CD28 beads; in transgenic mouse T cells; activation, % (series mostly up to about 46 µM); 360,000 compounds, 0.065% hits; in the data active = activation above about 50%; inconclusive = mostly about 30% to 49%
#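 Screening format: compound pinned onto unstimulated transgenic mouse T cells, 60 min incubation, then anti-CD3/anti-CD4/anti-CD28 bead stimulation for 18 hours at 37 degrees C, followed by EGFP and DsRed detection.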
# B2AR arrestin = beta2AR (human) beta-arrestin recruitment activity; P07550; 330,000 compounds, 0.02% hits; Potency, µM (highest dose often 46.1 µM), actives largely listed as activators; beta-arrestin recruitment to beta2AR, cell-based reporter; AID 492947; note: nearly all actives have a fitted effect of over 65% in size
# Target sequence (P07550 whole entry, looked up): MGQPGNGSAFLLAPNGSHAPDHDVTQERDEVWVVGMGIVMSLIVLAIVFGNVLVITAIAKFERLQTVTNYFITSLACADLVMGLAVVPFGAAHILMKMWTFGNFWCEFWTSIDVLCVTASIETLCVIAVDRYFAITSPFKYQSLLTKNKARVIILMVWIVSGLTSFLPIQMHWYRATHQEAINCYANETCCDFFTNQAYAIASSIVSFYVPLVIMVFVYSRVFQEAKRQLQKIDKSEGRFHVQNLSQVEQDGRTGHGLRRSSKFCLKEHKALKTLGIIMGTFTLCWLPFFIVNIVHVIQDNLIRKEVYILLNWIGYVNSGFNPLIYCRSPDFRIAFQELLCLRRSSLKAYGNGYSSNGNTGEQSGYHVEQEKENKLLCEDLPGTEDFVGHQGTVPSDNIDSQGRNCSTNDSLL
# A number is an active result; . = inactive; ? = inconclusive; / = no result shown; ! = not active in a repeat. Unless noted, calls come from the whole dose curve; as a rule, active = well fitted curve in the direction sought with a large enough effect; inconclusive = small, poorly fitted or top-dose-only effect, or another doubt; inactive = no such curve, though single readings can be large; an effect the other way counts as inactive or inconclusive.
SMILES,PINK1 expr mod,Epigenetic reg,PKM2 act,IL2 activator,B2AR arrestin
CCC(NC(C)C)C(O)c1ccc(O)c2[nH]c(=O)ccc12 (centres undefined),.,.,.,.,0.18µM
Cc1cc2nc3c(=O)n(C4CCCCC4)c(=O)[nH]c3nc2cc1N,14µM,.,.,.,.
Cc1cccn2c(=O)c3cc(S(=O)(=O)c4ccc(F)cc4)c(=N)n(Cc4ccco4)c3nc12,.,.,.,56,.
Cc1ncc2c(c1CNC(=O)c1ccc3c(c1)OCO3)CCN(C(=O)c1cn3ccccc3n1)C2,.,/,/,/,/
CC[n+]1ccccc1/C=C/c1ccc(N(C)C)cc1,?,15.8µM,.,.,.
CCCCC(=O)N/N=C/c1ccc(-c2ccc([N+](=O)[O-])cc2)o1,.,.,.,.,.
Cc1ccc2nc(/C(C#N)=C\c3ccc(Oc4ccc([N+](=O)[O-])cn4)cc3)[nH]c2c1,.,.,.,.,.
COc1ccccc1N1CCN(c2nc(CNC(=O)C3CC34CCCC4)nc3ccccc23)CC1 (centres undefined),.,/,/,/,/
N#CC(C(=O)NCc1ccccc1)c1nc2ccccc2nc1N1CCCC1 (centres undefined),?,?,.,152.8,.
CCCCOC(=O)c1ccc(NC(=S)N2CCN(c3ncc4c(=O)c(C(=O)O)cn(CC)c4n3)CC2)cc1,28.2µM,.,.,.,.
COc1cc(=O)n2c(c1C(=O)NC(C)c1ccco1)CCN(C(=O)c1ccc(F)cc1Cl)CC2 (centres undefined),.,/,/,/,/
CC(=O)OC1(C(C)=O)CCC2C3CC(C(F)(F)F)C4=CC(=O)CCC4(C)C3CCC21C (centres undefined),.,/,/,.,/
COc1ccc(/C=C/c2cc[n+](C)c3ccccc23)cc1OC,.,/,/,/,/
Cc1ccc(CC(Cc2nc3ccccc3[nH]2)c2nc3ccccc3[nH]2)cc1 (centres undefined),/,.,/,/,/
Cc1nc2sccn2c(=O)c1S(=O)(=O)Nc1cccc(Cl)c1C,.,.,7.08µM,.,.
CCCCCc1c(CC)ncn1CCc1ccccc1OC,32µM,/,/,.,/
Cc1cccc(C(=O)OC(C)C(=O)Nc2ccc(S(=O)(=O)N3CCCC3)cc2)c1O (centres undefined),.,/,/,.,.
COc1ccc([C@H]2O[C@@H](c3ccc(OC)c(OC)c3)[C@H](C)[C@@H]2C)cc1OC,/,.,/,/,/
COc1ccc(NC(=O)CCNC(=O)C2CCN(S(=O)(=O)c3ccc(F)cc3)CC2)cc1OC,.,/,4.5µM,.,.
COCCCNC(=O)COc1ccc(S(=O)(=O)Nc2ccccc2)cc1,.,.,14.1µM,.,.
CC[N+](C)(C)c1ccc(/C=C/c2ccc3ccccc3n2)cc1,5µM,/,/,/,/
O=C(OCc1nc2ccccc2s1)C1CCN(S(=O)(=O)c2cccs2)CC1,.,.,8.9µM,.,.
N#Cc1cccc(NC(=O)CSc2ccccc2)c1,.,.,.,.,.
COc1cccc(Cn2nc3c4cc(F)ccc4n(Cc4ccc(F)cc4)cc-3c2=O)c1,.,/,/,.,.
O=C1CCCc2oc3ccc(NS(=O)(=O)c4cccc5cccnc45)cc3c21,.,.,.,.,.
SMILES,PINK1 expr mod,Epigenetic reg,PKM2 act,IL2 activator,B2AR arrestin
CC(=O)Nc1ccc(C(=O)CS(=O)(=O)c2ccc(C)cc2)cc1,.,.,?,.,.
O=C(Nc1cccc(-c2nc3ncccc3o2)c1)c1sc2cc(Cl)ccc2c1Cl,10µM,.,.,.,.
COc1cc(C)c(CN2C[C@H](Sc3nc4ccccc4[nH]3)C[C@H]2C(=O)N(C)C)cc1C,.,/,/,/,/
Clc1ccccc1Cn1nnc2c(Nc3ccccc3)ncnc21,.,.,.,.,.
CC(NC(=O)c1cc2ccccc2o1)c1ccccc1 (centres undefined),.,16µM!,.,.,.
CC(C)(C)c1ccc(N/N=C(\C#N)S(=O)(=O)C(C)(C)C)cc1,39.8µM,.,.,.,.
O=C(NCCc1ccccn1)C1CC12CCN(C(=O)c1c(F)cccc1Cl)CC2 (centres undefined),.,/,/,/,/
COc1cccc(CNC(=O)c2c(OC)cc(=O)n3c2CCN(C(=O)c2ccc(C)nc2)CC3)c1,.,/,/,/,/
CCC1(C2CCN(Cc3cccc(Cl)c3)CC2)NC(=O)N(CC2COc3ccccc3O2)C1=O (centres undefined),.,/,/,/,/

# Compound activity (PubChem BioAssay)
